# Experiments:
# [1] = molecular target: Tyrosine-protein kinase CSK (Homo sapiens) (UniProt P41240); conditions: at 1 µM;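 further: each value is an averaged inhibition reading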
# [2] = molecular target: T1, Discoidin domain-containing receptor 2 (Homo sapiens) (UniProt Q16832); conditions: at 0.1 µM
# T1 sequence (whole entry): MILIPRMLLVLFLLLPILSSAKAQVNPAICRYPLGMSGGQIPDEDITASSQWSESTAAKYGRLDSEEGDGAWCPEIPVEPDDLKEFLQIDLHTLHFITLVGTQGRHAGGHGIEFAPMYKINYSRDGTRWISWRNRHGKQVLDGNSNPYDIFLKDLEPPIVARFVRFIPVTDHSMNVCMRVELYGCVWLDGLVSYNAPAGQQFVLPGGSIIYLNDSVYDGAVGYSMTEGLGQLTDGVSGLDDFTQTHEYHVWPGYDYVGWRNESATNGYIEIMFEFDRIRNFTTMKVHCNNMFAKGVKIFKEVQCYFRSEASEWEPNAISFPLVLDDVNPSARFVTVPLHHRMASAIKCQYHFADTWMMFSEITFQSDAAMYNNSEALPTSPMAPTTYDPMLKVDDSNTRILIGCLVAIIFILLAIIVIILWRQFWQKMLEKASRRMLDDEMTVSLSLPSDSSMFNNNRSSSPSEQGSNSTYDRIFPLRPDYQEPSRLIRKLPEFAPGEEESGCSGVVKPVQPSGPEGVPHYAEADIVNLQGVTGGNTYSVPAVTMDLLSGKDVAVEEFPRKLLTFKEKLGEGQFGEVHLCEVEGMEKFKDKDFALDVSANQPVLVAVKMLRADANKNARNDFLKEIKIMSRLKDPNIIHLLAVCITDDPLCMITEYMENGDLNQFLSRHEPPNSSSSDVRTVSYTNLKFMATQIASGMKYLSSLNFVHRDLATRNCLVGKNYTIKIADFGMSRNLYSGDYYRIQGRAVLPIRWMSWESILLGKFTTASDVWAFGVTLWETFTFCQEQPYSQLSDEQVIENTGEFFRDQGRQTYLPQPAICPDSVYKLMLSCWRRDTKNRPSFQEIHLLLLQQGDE
# [3] = molecular target: T1, Discoidin domain-containing receptor 2 (Homo sapiens); conditions: at 1 µM
# [4] = molecular target: Epidermal growth factor receptor (Homo sapiens) (UniProt P00533); conditions: at 0.1 µM
# [5] = molecular target: Epidermal growth factor receptor (Homo sapiens) (UniProt P00533); conditions: at 1 µM
# [6] = system: Epidermal growth factor receptor (Homo sapiens), P00533 [L858R]; conditions: at 0.1 µM
# [7] = system: Epidermal growth factor receptor (Homo sapiens), P00533 [L858R]; conditions: at 1 µM
# [8] = system: Epidermal growth factor receptor (Homo sapiens), P00533 [L861Q]; conditions: at 0.1 µM
# [9] = system: Epidermal growth factor receptor (Homo sapiens), P00533 [L861Q]; conditions: at 1 µM
# [10] = system: Epidermal growth factor receptor (Homo sapiens), P00533 [T790M]; conditions: at 0.1 µM
# [11] = system: Epidermal growth factor receptor (Homo sapiens), P00533 [T790M]; conditions: at 1 µM
# [12] = system: Epidermal growth factor receptor (Homo sapiens), P00533 [L858R,T790M]; conditions: at 0.1 µM
# [13] = system: Epidermal growth factor receptor (Homo sapiens), P00533 [L858R,T790M]; conditions: at 1 µM
# [14] = molecular target: Ephrin type-A receptor 2 (Homo sapiens) (UniProt P29317); conditions: at 0.1 µM
# [15] = molecular target: Ephrin type-A receptor 2 (Homo sapiens) (UniProt P29317); conditions: at 1 µM
# [16] = molecular target: T2, Ephrin type-A receptor 3 (Homo sapiens) (UniProt P29320); conditions: at 0.1 µM
# T2 sequence (whole entry): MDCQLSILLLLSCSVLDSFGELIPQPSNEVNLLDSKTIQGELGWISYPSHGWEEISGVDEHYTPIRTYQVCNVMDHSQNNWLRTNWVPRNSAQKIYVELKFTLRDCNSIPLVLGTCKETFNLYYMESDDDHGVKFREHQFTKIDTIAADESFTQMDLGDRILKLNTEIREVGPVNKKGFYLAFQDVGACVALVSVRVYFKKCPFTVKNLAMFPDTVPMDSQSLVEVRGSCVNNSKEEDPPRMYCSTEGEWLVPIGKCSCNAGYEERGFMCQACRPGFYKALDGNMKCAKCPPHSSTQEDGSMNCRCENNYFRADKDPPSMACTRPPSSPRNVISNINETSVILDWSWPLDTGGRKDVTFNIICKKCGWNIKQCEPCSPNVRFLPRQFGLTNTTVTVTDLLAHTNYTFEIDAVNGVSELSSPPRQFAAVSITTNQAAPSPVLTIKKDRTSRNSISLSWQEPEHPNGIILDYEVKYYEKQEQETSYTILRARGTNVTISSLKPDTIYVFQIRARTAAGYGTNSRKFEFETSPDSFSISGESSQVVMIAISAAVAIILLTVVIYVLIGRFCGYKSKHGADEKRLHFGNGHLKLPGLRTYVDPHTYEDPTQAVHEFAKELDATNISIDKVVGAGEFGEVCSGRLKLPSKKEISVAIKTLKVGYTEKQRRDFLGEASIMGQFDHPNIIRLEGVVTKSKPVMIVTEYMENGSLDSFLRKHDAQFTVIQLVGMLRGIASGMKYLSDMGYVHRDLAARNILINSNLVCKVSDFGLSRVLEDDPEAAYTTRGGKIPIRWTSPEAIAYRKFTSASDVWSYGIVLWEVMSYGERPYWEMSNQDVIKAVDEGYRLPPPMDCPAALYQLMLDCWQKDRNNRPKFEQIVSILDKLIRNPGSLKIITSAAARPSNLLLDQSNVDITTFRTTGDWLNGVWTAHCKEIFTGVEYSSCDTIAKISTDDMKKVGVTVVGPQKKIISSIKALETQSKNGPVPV
# [17] = molecular target: T2, Ephrin type-A receptor 3 (Homo sapiens); conditions: at 1 µM
# [18] = molecular target: Ephrin type-A receptor 4 (Homo sapiens) (UniProt P54764); conditions: at 0.1 µM
# [19] = molecular target: Ephrin type-A receptor 4 (Homo sapiens) (UniProt P54764); conditions: at 1 µM
# [20] = molecular target: T3, Ephrin type-B receptor 2 (Homo sapiens) (UniProt P29323); conditions: at 0.1 µM;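 further: reported as mean inhibition of EPHB2, from the GSK PKIS dataset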
# T3 sequence (whole entry): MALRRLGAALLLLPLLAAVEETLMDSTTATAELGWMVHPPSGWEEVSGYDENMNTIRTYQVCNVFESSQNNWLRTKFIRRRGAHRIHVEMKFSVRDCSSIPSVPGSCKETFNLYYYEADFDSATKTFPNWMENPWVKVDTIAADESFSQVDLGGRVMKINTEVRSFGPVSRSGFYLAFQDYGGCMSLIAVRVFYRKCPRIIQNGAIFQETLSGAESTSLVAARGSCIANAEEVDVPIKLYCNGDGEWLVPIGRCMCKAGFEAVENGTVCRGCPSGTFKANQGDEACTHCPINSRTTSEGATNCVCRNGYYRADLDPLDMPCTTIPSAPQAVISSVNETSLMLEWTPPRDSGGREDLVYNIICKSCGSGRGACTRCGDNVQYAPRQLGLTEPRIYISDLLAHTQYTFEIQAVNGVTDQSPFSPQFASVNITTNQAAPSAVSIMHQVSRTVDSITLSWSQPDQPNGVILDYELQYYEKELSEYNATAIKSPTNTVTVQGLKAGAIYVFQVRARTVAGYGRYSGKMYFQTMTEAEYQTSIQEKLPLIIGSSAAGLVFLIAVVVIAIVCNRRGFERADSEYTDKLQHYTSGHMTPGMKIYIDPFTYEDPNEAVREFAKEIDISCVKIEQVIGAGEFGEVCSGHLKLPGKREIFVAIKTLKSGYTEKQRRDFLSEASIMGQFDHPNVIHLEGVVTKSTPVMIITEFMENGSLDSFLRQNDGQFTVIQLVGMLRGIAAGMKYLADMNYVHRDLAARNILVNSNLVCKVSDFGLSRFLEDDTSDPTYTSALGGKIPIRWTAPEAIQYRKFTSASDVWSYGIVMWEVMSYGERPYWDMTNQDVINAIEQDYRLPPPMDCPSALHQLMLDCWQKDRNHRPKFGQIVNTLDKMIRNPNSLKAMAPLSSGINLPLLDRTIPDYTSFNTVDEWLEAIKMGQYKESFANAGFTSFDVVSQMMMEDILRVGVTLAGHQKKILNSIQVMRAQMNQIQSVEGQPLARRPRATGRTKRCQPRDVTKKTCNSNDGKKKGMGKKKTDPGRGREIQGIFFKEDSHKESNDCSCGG
# Chain of Epidermal growth factor receptor (Homo sapiens), P00533 [L858R,T790M] (P00533 whole entry T790M/L858R, looked up): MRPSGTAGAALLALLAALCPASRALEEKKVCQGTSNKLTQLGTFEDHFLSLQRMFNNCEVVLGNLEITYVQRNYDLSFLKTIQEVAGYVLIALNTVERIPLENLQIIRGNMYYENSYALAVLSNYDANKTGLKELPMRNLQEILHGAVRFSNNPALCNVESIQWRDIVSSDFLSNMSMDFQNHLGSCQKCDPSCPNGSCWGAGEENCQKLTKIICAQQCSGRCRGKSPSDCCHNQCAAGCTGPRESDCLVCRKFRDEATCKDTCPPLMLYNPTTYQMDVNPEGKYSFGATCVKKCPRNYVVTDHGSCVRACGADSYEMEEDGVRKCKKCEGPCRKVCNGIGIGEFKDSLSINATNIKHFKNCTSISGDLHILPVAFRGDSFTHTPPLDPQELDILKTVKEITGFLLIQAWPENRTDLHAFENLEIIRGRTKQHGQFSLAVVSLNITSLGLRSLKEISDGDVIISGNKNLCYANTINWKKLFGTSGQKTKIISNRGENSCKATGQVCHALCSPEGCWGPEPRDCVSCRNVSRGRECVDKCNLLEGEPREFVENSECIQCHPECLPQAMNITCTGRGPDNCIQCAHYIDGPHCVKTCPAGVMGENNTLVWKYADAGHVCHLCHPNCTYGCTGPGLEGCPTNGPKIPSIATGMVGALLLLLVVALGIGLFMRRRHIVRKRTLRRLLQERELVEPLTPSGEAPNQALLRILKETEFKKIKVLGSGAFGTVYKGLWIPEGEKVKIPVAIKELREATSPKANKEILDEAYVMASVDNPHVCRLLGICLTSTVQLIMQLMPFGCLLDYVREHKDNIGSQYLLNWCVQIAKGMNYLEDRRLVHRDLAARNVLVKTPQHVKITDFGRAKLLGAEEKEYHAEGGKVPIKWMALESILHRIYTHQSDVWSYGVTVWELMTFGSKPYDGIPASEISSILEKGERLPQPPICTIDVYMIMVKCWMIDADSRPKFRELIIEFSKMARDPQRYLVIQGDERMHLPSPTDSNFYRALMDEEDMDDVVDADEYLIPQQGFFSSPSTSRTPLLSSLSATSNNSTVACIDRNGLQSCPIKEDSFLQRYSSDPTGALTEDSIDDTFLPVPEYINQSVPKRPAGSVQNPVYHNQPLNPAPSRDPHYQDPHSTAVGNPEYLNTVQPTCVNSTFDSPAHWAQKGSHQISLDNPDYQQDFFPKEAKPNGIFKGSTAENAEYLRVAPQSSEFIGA
# Chain of Epidermal growth factor receptor (Homo sapiens), P00533 [L858R] (P00533 whole entry L858R): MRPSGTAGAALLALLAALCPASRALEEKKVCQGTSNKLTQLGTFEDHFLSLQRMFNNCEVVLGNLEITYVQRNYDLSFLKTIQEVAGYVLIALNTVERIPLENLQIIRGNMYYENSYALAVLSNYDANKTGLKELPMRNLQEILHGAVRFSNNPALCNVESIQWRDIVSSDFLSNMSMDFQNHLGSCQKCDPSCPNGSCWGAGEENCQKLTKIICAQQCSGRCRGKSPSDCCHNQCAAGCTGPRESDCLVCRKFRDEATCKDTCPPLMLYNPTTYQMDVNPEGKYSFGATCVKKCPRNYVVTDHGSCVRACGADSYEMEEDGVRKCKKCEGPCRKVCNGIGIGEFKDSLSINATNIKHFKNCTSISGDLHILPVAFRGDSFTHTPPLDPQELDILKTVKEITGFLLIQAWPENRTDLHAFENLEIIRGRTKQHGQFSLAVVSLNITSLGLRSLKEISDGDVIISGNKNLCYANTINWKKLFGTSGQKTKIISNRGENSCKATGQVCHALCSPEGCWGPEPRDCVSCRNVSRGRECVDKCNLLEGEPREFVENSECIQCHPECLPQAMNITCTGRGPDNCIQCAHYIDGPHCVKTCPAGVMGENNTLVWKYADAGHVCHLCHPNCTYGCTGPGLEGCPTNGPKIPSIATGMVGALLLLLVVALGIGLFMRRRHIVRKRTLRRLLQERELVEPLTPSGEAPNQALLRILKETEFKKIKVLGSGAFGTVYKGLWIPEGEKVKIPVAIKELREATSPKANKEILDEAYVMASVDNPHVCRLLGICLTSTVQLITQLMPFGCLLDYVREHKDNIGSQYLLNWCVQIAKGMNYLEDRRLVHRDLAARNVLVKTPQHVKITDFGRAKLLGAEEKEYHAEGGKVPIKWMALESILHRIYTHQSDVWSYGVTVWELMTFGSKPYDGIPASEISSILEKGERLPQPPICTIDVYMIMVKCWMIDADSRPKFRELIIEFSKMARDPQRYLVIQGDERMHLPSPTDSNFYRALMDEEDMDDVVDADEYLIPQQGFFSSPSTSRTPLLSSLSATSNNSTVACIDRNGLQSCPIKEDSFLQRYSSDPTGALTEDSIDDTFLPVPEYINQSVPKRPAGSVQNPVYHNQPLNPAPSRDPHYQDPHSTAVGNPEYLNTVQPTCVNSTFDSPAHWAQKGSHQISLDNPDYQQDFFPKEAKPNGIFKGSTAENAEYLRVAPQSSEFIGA
# Chain of Ephrin type-A receptor 4 (Homo sapiens) (P54764 whole entry): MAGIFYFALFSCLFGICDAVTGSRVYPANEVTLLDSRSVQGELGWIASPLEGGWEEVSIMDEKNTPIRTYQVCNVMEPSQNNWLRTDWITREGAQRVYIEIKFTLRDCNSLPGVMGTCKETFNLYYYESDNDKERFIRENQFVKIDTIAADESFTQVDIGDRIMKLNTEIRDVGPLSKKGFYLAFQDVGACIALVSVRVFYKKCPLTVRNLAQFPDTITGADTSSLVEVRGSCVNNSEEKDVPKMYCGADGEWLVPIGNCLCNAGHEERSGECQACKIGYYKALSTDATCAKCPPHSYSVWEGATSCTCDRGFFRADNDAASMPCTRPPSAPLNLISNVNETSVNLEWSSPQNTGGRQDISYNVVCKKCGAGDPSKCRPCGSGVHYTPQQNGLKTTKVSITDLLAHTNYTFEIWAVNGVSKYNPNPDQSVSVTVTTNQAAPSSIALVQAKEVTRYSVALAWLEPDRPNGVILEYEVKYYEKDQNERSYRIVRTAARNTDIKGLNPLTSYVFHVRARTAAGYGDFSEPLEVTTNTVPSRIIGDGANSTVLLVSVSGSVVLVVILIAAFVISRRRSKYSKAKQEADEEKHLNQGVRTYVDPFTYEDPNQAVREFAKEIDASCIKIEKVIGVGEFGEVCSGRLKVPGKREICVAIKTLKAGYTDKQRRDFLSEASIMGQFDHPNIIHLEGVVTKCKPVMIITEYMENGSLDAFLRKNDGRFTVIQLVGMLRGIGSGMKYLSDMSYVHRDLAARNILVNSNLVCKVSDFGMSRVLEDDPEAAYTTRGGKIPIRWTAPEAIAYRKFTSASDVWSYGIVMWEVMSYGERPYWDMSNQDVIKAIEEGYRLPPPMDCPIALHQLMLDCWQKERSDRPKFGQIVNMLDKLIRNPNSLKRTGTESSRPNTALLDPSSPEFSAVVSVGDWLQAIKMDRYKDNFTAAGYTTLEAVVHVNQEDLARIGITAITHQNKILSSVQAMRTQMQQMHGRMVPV
# Chain of Epidermal growth factor receptor (Homo sapiens), P00533 [L861Q] (P00533 whole entry L861Q): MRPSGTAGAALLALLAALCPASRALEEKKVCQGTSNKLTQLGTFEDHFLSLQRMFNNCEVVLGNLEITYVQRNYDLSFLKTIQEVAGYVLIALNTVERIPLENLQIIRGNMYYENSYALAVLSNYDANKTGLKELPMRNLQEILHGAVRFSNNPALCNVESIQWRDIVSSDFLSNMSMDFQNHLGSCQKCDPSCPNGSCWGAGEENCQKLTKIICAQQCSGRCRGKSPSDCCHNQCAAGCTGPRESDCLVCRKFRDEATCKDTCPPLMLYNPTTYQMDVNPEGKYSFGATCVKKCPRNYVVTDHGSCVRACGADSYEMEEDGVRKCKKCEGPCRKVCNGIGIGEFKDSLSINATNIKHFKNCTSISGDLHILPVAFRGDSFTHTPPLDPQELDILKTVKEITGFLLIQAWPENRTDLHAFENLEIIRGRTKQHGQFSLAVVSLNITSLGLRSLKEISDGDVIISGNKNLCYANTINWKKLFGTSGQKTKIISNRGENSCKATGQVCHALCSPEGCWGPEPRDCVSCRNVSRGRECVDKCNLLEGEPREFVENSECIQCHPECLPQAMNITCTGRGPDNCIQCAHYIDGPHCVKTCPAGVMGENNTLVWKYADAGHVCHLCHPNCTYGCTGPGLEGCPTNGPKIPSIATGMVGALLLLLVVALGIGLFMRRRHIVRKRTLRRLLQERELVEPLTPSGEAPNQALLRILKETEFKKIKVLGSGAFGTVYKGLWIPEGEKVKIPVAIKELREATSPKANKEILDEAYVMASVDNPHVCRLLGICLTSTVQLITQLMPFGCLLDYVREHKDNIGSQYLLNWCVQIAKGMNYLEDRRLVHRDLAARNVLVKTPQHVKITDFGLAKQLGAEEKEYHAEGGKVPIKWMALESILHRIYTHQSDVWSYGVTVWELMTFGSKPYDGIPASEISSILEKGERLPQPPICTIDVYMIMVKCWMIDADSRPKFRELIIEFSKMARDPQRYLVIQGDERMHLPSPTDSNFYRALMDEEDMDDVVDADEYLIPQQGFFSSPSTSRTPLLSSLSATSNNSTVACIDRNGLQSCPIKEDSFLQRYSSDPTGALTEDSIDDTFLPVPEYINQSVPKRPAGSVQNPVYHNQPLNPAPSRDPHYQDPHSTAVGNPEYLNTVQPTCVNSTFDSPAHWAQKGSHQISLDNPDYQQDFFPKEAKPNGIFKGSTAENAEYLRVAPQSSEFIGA
# Chain of Tyrosine-protein kinase CSK (Homo sapiens) (P41240 2-450 limits assumed): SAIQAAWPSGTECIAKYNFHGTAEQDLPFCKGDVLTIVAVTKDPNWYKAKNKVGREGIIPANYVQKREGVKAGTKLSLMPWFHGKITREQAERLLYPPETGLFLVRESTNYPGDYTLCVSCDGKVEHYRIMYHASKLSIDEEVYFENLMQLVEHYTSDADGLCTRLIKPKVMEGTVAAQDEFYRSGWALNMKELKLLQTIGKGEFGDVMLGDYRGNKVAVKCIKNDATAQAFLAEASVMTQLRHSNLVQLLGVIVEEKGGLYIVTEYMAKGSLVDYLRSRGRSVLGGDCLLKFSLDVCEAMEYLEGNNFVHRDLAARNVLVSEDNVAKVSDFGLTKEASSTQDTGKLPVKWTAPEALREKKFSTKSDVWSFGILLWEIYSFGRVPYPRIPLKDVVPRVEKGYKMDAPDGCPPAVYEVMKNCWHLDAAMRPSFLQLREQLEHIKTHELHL
Compound,inhibition [1] [%],inhibition [2] [%],inhibition [3] [%],inhibition [4] [%],inhibition [5] [%],inhibition [6] [%],inhibition [7] [%],inhibition [8] [%],inhibition [9] [%],inhibition [10] [%],inhibition [11] [%],inhibition [12] [%],inhibition [13] [%],inhibition [14] [%],inhibition [15] [%],inhibition [16] [%],inhibition [17] [%],inhibition [18] [%],inhibition [19] [%],inhibition [20] [%]
COc1cc(C)c(NC(=O)CN(C)C)cc1Nc1nc(Nc2cccc(F)c2C(N)=O)c2cc[nH]c2n1,-0.35,2.03,0.4,-1.1,5.3,1.75,6.19,2.96,5,5.98,30.3,14.3,54.2,0.91,-1.18,3.57,1.85,6.35,-1.05,4.98
COc1cc2ncn(-c3cc(O[C@H](C)c4ccccc4Cl)c(C(N)=O)s3)c2cc1OC,10.1,8.95,12,3.12,3.34,3.8,14.9,2.61,5.37,1.29,6.04,3.14,6.52,5.44,6.5,3.58,14.3,18.9,26.8,16.6
N#Cc1c(NC(=O)c2cccc3ccccc23)sc2c1CCCC2,0.21,2.55,2.6,–,–,–,–,–,–,–,–,–,–,-4.77,-1.43,2.05,4.38,6.92,2.64,5.23
COC(=O)Nc1nc2cc(Oc3ccc(NC(=O)Nc4cccc(C(=O)O)c4)cc3)ccc2[nH]1,–,8.64,48.8,-1.69,-2.11,2.63,2.26,2.15,0.36,1.78,0.98,-0.04,1.58,-2.05,-4.67,-2.34,-2.49,4.23,5.32,0.25
CS(=O)(=O)CCNCc1nc(-c2ccc3ncnc(Nc4ccc(F)c(Cl)c4)c3c2)cs1,5.64,7.7,10.9,–,–,–,–,–,–,–,–,–,–,2.15,1.65,2.83,4.56,11.7,21,13.7
Cn1cc(C=C2C(=O)Nc3cccnc32)c2ccccc21,-0.79,0.93,4.03,–,–,–,–,–,–,–,–,–,–,1.74,0.79,2.31,4.83,5.07,6.23,3.99
Fc1cccc(COc2ccc(Nc3ncnc4cc(-c5ccc[nH]5)sc34)cc2Cl)c1,1.12,0.15,-1,66.2,77.3,32.5,82.9,37.8,71.8,0.21,2.62,-2.38,0.3,-6.71,-6.16,-1.97,-0.94,5.45,6.22,1.52
COc1cc2ncn(-c3cc(OCc4ccccc4C(F)(F)F)c(C(N)=O)s3)c2cc1OC,9.28,7.36,7.43,–,3.5,2.54,13.5,3.75,4.35,2,1.9,3.32,4.7,-0.41,3.23,-0.35,7.13,11.3,23.3,14.9

# From ChEMBL document CHEMBL1961873, “Compounds: GSK PKIS; Assays: Nanosyn kinase panel” (2012)
